Measured values taken from PubChem BioAssay (Tox21).
Results filed as inconclusive are left out. Entries that show only a call come without a potency. The source made the active and inactive calls. Calls follow the shape of the dose curve; as a rule, active = well fitted cell-killing curve with a large enough effect in the repeat runs; inconclusive = weak or mixed curves, or effect the other way; inactive = flat fitted curve, though single readings scatter.

How the values were obtained:
[1] = cAMP Responsive Elements (CRE) small molecule antagonists, cell-based qHTS assay: qHTS cell viability counter screen (AID 2060913); also: nearly all actives have a fitted effect of over 40% in size
Method in brief: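 Viability of NKH477-stimulated (0.25 uM final) CRE-bla HEK293T cells is measured by CellTiter-Glo luminescence following 3 hrs compound exposure at 37 C.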

[2] = cAMP Responsive Elements (CRE) small molecule agonists, cell-based qHTS assay: qHTS cell viability counter screen (AID 2060914);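 also: viability read after 3 h of compound exposure; nearly all actives have a fitted effect of over 50% in size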
Method in brief: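 Cytotoxicity counter screen multiplexed with the CRE-bla reporter assay in HEK 293T cells: 3 h compound exposure at 37 °C, followed by CellTiter-Glo luminescence measured in the same wells.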
Potency is read from the fitted curve at half-maximal effect.

Row | SMILES | Potency [1] | Potency [2]
1 | CCCC(C(=O)OCCN(CC)CC)(c1ccccc1)c1ccccc1 | inactive | inactive
2 | Nc1cccc2c(=O)[nH][nH]c(=O)c12 | inactive | inactive
3 | CC1(C)O[C@@H]2[C@@H](CO[C@@]3(COS(N)(=O)=O)OC(C)(C)O[C@@H]23)O1 | inactive | inactive
4 | CC(C)c1cccc(C(C)C)c1NC(=O)NS(=O)(=O)c1cc(C(C)(C)O)co1 | inactive | inactive
5 | N=C(N)N | inactive | inactive
6 | Cc1cc(O)cc(C)c1Cl | inactive | inactive
7 | NC(N)=S | inactive | inactive
8 | C1C[C@@H]2[C@H]3CC[C@H](C3)[C@@H]2C1 | inactive | inactive
9 | CCc1occc(=O)c1O | inactive | inactive
10 | OCCCC1CCCCC1 | inactive | inactive
11 | CCOc1ccccc1C(N)=O | inactive | inactive
12 | O=C(/C=C/c1ccc(O)c(O)c1)O[C@@H]1C[C@@](OC(=O)/C=C/c2ccc(O)c(O)c2)(C(=O)O)C[C@@H](O)[C@@H]1O | inactive | inactive
13 | CCCOc1sc(C(=O)N2CCC(c3cc(CN)ccc3F)CC2)c(C)c1Br | 56 µM (active) | inactive
14 | CC[C@H]1OC(=O)[C@H](C)[C@@H](O[C@H]2C[C@@](C)(OC)[C@@H](O)[C@H](C)O2)[C@H](C)[C@@H](O[C@@H]2O[C@H](C)C[C@H](N(C)C)[C@H]2O)[C@](C)(O)C[C@@H](C)/C(=N\OCOCCOC)[C@H](C)[C@@H](O)[C@]1(C)O | inactive | 36 µM (active)
15 | Nc1nc(N)c(-c2ccccc2)s1 | inactive | inactive
16 | CCCCCCCCCOS(=O)(=O)O | inactive | inactive
17 | CCCCCCOC(=O)c1ccc(O)cc1 | inactive | inactive
18 | CCOC(=O)[C@H](O)[C@@H](O)C(=O)OCC | inactive | inactive
19 | O=C1c2ccccc2C(=O)C1c1nc2ccccc2c(Br)c1O | inactive | inactive
20 | Fc1ccccc1 | inactive | inactive
21 | Clc1cc(Cl)cc(Cl)c1 | inactive | inactive
22 | C[CH2][Ge]([Cl])([CH2]C)[CH2]C | inactive | inactive
23 | CC(C)NCC(O)c1cc(O)cc(O)c1 (centres undefined) | inactive | inactive
24 | CCC(C)(O)CCCC(C)C (centres undefined) | inactive | inactive
25 | O=C1CC2(CCCC2)CC(=O)N1CCNCC1COc2ccccc2O1 (centres undefined) | inactive | inactive
26 | NCc1cccc(CN)c1 | inactive | inactive

Row | SMILES | Potency [1] | Potency [2]
27 | CCN(CC)c1ccc(C(=O)c2ccccc2C(=O)O)c(O)c1 | inactive | inactive
28 | C=CCn1c(=O)n(CC=C)c(=O)n(CC=C)c1=O | inactive | inactive
29 | Cc1ccc(C(N)=O)cc1N | inactive | inactive
30 | CC(=O)O[C@@H]1C(=O)O[C@@H]2[C@H]1OC(=O)[C@@H]2OC(C)=O | inactive | inactive
31 | Nc1nc2ccc([N+](=O)[O-])cc2s1 | inactive | inactive
32 | CC(=O)CC(c1ccc([N+](=O)[O-])cc1)c1c(O)c2ccccc2oc1=O (centres undefined) | inactive | inactive
33 | CCCC(=O)CC | inactive | inactive
34 | C1N2CN3CN1CN(C2)C3 | inactive | inactive
35 | CCC(CC)C(C)CCOC(C)=O (centres undefined) | inactive | inactive
36 | CC(C)C(=O)c1ccccc1 | inactive | inactive
37 | COc1ccccc1N1CCN(CC(O)COc2cc(OC)c(OC)c(OC)c2)CC1 (centres undefined) | inactive | inactive
38 | O=C(OCCOCCOCCOC(=O)c1ccccc1)c1ccccc1 | inactive | inactive
39 | CC(=O)OCCc1ccccc1 | inactive | inactive
40 | CCSCC | inactive | inactive
41 | OCCCCCO | inactive | inactive
42 | NC(=O)NO | inactive | inactive
43 | BrCc1cccc(Oc2ccccc2)c1 | inactive | inactive
44 | O=C(O)CC(=O)C(=O)O | inactive | inactive
45 | ClC(Cl)Cl | inactive | inactive
46 | COC(=O)Nc1ccc(Cl)c(Cl)c1 | inactive | inactive
47 | Cc1ccc(-n2nc(C(C)(C)C)cc2NC(=O)Nc2ccc(OCCN3CCOCC3)c3ccccc23)cc1 | inactive | inactive
48 | C[Si]1(C)O[Si](C)(C)O[Si](C)(C)O1 | inactive | inactive
49 | O=C(OCCCCCOC(=O)c1ccccc1)c1ccccc1 | inactive | inactive
50 | O=C(O)Cc1ccc(Cl)cc1Cl | inactive | inactive
51 | O=P(OC(CCl)CCl)(OC(CCl)CCl)OC(CCl)CCl | inactive | inactive
52 | CO[Si](OC)(c1ccccc1)c1ccccc1 | inactive | inactive
